Experimental findings from PubChem BioAssay are described below.

Each structure is given as a SMILES string. Inconclusive results are not listed. Calls of active or inactive are those of the source.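 Rule for the calls, unless noted: active = normalized viability below 100% at a tested concentration; inactive = the rest.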

A short description of test [1]: growth inhibition of DIPG glioma cells, dose response, cell-based, SU-DIPG-XVII, MIPE5.0, CellTiter-Glo, qHTS (AID 1347060; cut-off not given, nearly all actives have AC50 up to about 26 µM;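 for AC50: cells exposed to compound for 48 hours before viability readout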). As to conditions: SU-DIPG-XVII viability, CellTiter-Glo ATP luminescence. In general terms: In ATP-based viability assays light output follows the ATP content of the culture.
Test [2] is described as follows: growth inhibition of DIPG glioma cells, dose response, cell-based, JHH-DIPG-1, MIPE4.0, CellTiter-Glo, qHTS (AID 1347062; cut-off not given, nearly all actives have AC50 up to about 27 µM;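 for AC50: cells exposed to compound for two days before readout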). The conditions noted are these: JHH-DIPG-1 viability, CellTiter-Glo ATP luminescence.
The nature of test [3]: growth inhibition of DIPG glioma cells, dose response, cell-based, SU-DIPG-IV, MIPE4.0, CellTiter-Glo, qHTS (AID 1347063; cut-off not given, nearly all actives have AC50 up to about 30 µM;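 note: compound exposure lasted 48 hours before the viability readout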). As to conditions: SU-DIPG-IV viability, CellTiter-Glo ATP luminescence.
A short description of test [4]: growth inhibition of DIPG glioma cells, dose response, cell-based, SU-DIPG-XIII, MIPE5.0, CellTiter-Glo, qHTS (AID 1347064; cut-off not given, nearly all actives have AC50 up to about 23 µM;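 for AC50: cells exposed to compound for 48 hours before the viability read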). As to conditions: SU-DIPG-XIII viability, CellTiter-Glo ATP luminescence.
The nature of test [5]: viability loss in pontine glioma line – cell-based, SU-DIPG-XXV, MIPE5.0, CellTiter-Glo, qHTS, dose response (AID 1347065; cut-off not given, nearly all actives have AC50 up to about 26 µM;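 note: cells exposed to compound for 48 hours before ATP readout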). As to conditions: CellTiter-Glo ATP luminescence.
Test [6] is described as follows: JHH-DIPG-1 glioma cell viability, MIPE5.0 library, CellTiter-Glo luminescence, qHTS (AID 1347067; cut-off not given, nearly all actives have AC50 up to about 26 µM;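 note: cells exposed to compound for 48 hours before readout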). The conditions noted are these: JHH-DIPG-1 glioma viability, CellTiter-Glo ATP luminescence.
Test [7] is described as follows: SU-DIPG-XXV glioma cell viability, MIPE5.0 library, qHTS (AID 1347068; cut-off not given, nearly all actives have IC50 up to about 30 µM;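 for IC50: cells exposed to compound for 48 hours before viability readout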). (Quantitative high-throughput screening tests each substance at several concentrations.)
Test [8] can be described thus: SU-DIPG-VI glioma cell viability, MIPE4.0 library, CellTiter-Glo luminescence, qHTS (AID 1347066; cut-off not given, nearly all actives have AC50 up to about 30 µM;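 note: cells exposed to compound for 48 hours before readout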). The conditions noted are these: CellTiter-Glo ATP luminescence.
A short description of test [9]: sensitizers of A549 cells to miR-34 induction, primary screen, imaging, A549 dox-inducible miR-34, nuclei and caspase counts (AID 1347080;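 active = compounds whose cell count with miR-34 switched on is under 0.7 times the count with it off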). As to conditions: A549 miR-34 inducible, Hoechst nuclei count, 48 h.
Test [10] in a line: survival rescue of mitochondrial mutant cells in low glucose, primary screen, MELAS cybrids, Rieske KO mouse fibroblasts, CellTiter-Glo (AID 1508586;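 active = mean z-score across replicates of 1.96 or higher in either the MELAS or the Rieske mutant cell line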;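 note: z relative to plate mean and SD of compound and empty wells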).
Test [11] in a line: liver-stage malaria parasite growth inhibition, primary screen, cell-based, HepG2, luciferase luminescence, HepG2 viability (AID 624349; in the data active = parasite load remaining mostly below about 12%, no sharp cut-off; inactive = mostly above about 10%;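 note: 100% = mean of DMSO negative control wells on the same plate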). The conditions noted are these: P. berghei liver stage in HepG2, luciferase luminescence, concentration not given here; parasite load remaining: stronger effect = lower value; viability: measured here: HepG2 viability without parasites.
Test [12] is described as follows: ovarian cancer cell viability with rucaparib, profiling panel, oncology-focused library, rucaparib conditional (AID 1508598). The conditions noted are these: patient-derived ovarian cancer cells, CellTiter-Glo viability, 144 h, stronger effect = lower value.
The mark [13] stands for this setting: stronger effect = lower value, cell number ratio, induced over uninduced.
The mark [14] stands for this setting: measured here: relative caspase fold change +Dox/-Dox.
The mark [15] stands for this setting: measured here: total cells with miR-34 induction, stronger effect = lower value.
Where [16] appears, read: measured here: total cells without miR-34 induction.

For `O=C(O)c1ccccc1C(=O)Nc1ccc(-c2ccccc2)cc1`, the result in [1], in test [2], in test [3], in [4], in [5] and in [6] was inactive. Further, in test [7], the molecule was classed as inactive.
Take `COc1cccc(Nc2c(C(N)=O)cnc3c(C)cc(S(=O)(=O)c4cccc(C(=O)N(C)C)c4)cc23)c1`: the molecule was called inactive in [1], in test [2], in test [3], in test [4], in test [8] and in [6]. Further, the molecule was classed as inactive in [7]. The fold change was 0.95 (inactive) in test [9] (setting [13]) and 0.8 in test [9] (setting [14]). The results for the cell count in test [9] (setting [15]) and in test [9] (setting [16]) were 9130 and 9610, respectively. The z-score in [10] (MELAS cybrid survival, CellTiter-Glo 48 h, stronger effect = higher value) was -0.192 (inactive); in test [10] (Rieske KO mouse fibroblast survival, CellTiter-Glo 72 h) it was -1.7.
Broadly, the viability is a read-out of living cells in per cent, often relative to untreated cells. A word on the AC50: it is the concentration at which the activity in the assay is half-maximal. `Cn1c2ccccc2c2c3c(c4c5ccccc5n(CCC#N)c4c21)CNC3=O`: in test [11], the parasite load remaining was 110% (inactive). Besides, in [11], the viability was 92.8%. Further, the AC50 in [1] is 8.33 µM (active); in [3] it was 0.148 µM (active); in [4], 13.2 µM (active); in [5] it was 7.42 µM (active); in [6], 11.8 µM (active). Further, the outcome in [2] was inactive. The fold change is 0.591 (active) in test [9] (setting [13]) and 1.06 in [9] (setting [14]). For the same molecule, the cell count stood at 1520 in test [9] (setting [15]) and 2580 in test [9] (setting [16]).
What is called IC50 is the concentration needed to halve the response being measured. Take `C=CC(=O)Nc1cc2c(Nc3ccc(F)c(Cl)c3)ncnc2cc1C#CC(C)(C)N1CCN(C)CC1`: the AC50 in [1] is 2.95 µM (active); in test [2] it was 5.26 µM (active); in test [3], 1.87 µM (active); in [4] it was 4.68 µM (active); in test [5] it was 5.9 µM (active); in [8], 5.9 µM (active). Further, the AC50 in [6] was 4.17 µM (active). For the same molecule, in [7], the IC50 was 7.42 µM (active).
Take `COc1cc(OC)c(/C=C/S(=O)(=O)Cc2ccc(OC)c(NCC(=O)O)c2)c(OC)c1`: the AC50 is 0.0934 µM (active) in [1]; 0.935 µM (active) in [2]; 0.0264 µM (active) in test [3]; 0.295 µM (active) in test [4]; 0.118 µM (active) in test [5]; 0.118 µM (active) in test [6]. Moreover, the IC50 in test [7] was 0.0661 µM (active). In addition, the viability in [12] (at 0.000305 µM, OCI-C5x cells, with rucaparib 10 µM, 100% = cells with rucaparib alone) is 110% (inactive); in [12] (at 0.000305 µM, OCI-C5x cells, without rucaparib), 120% (inactive); in [12] (at 0.000305 µM, OCI-P5x cells, with rucaparib 20 µM, 100% = cells with rucaparib alone), 106% (inactive); in [12] (at 0.000305 µM, OCI-P5x cells, without rucaparib), 75.1% (active); in test [12] (at 0.00122 µM, OCI-C5x cells, with rucaparib 10 µM, 100% = cells with rucaparib alone), 114% (inactive); in [12] (at 0.00122 µM, OCI-C5x cells, without rucaparib) it was 111% (inactive). The viability in test [12] (at 0.00122 µM, OCI-P5x cells, with rucaparib 20 µM, 100% = cells with rucaparib alone) is 102% (inactive); in test [12] (at 0.00122 µM, OCI-P5x cells, without rucaparib), 104% (inactive); in [12] (at 0.00488 µM, OCI-C5x cells, with rucaparib 10 µM, 100% = cells with rucaparib alone), 107% (inactive); in test [12] (at 0.00488 µM, OCI-C5x cells, without rucaparib) it was 115% (inactive); in test [12] (at 0.00488 µM, OCI-P5x cells, with rucaparib 20 µM, 100% = cells with rucaparib alone), 103% (inactive); in [12] (at 0.00488 µM, OCI-P5x cells, without rucaparib) it was 101% (inactive). The viability in test [12] (at 0.0195 µM, OCI-C5x cells, with rucaparib 10 µM, 100% = cells with rucaparib alone) was 91.1% (active); in test [12] (at 0.0195 µM, OCI-C5x cells, without rucaparib), 88% (active); in test [12] (at 0.0195 µM, OCI-P5x cells, with rucaparib 20 µM, 100% = cells with rucaparib alone) it was 94.8% (active); in test [12] (at 0.0195 µM, OCI-P5x cells, without rucaparib) it was 61.6% (active); in test [12] (at 0.0781 µM, OCI-C5x cells, with rucaparib 10 µM, 100% = cells with rucaparib alone), 53.4% (active); in [12] (at 0.0781 µM, OCI-C5x cells, without rucaparib), 45% (active). Moreover, the viability in [12] (at 0.0781 µM, OCI-P5x cells, with rucaparib 20 µM, 100% = cells with rucaparib alone) was 73.5% (active); in test [12] (at 0.0781 µM, OCI-P5x cells, without rucaparib), 23.1% (active); in test [12] (at 0.313 µM, OCI-C5x cells, with rucaparib 10 µM, 100% = cells with rucaparib alone), 50.7% (active); in test [12] (at 0.313 µM, OCI-C5x cells, without rucaparib), 35.9% (active); in [12] (at 0.313 µM, OCI-P5x cells, with rucaparib 20 µM, 100% = cells with rucaparib alone), 56.6% (active); in [12] (at 0.313 µM, OCI-P5x cells, without rucaparib) it was 20.6% (active). For the same molecule, the viability in test [12] (at 1.25 µM, OCI-C5x cells, with rucaparib 10 µM, 100% = cells with rucaparib alone) is 37.8% (active); in test [12] (at 1.25 µM, OCI-C5x cells, without rucaparib), 32.9% (active); in [12] (at 1.25 µM, OCI-P5x cells, with rucaparib 20 µM, 100% = cells with rucaparib alone) it was 54.9% (active); in test [12] (at 1.25 µM, OCI-P5x cells, without rucaparib), 14.5% (active); in test [12] (at 5 µM, OCI-C5x cells, with rucaparib 10 µM, 100% = cells with rucaparib alone), 36.1% (active); in test [12] (at 5 µM, OCI-C5x cells, without rucaparib), 29% (active). In addition, the viability in test [12] (at 5 µM, OCI-P5x cells, with rucaparib 20 µM, 100% = cells with rucaparib alone) was 52% (active); in test [12] (at 5 µM, OCI-P5x cells, without rucaparib), 12.1% (active).
